Only some compounds are listed: those with a hit (about 3.5% of all), similar ones and a draw of the others.
TEAD-YAP inh = TEAD-YAP interaction inhibition | inhibition, % at 9.12 µM | 640,000 tested, 1.4% active | HEK-TIYL cells, TEAD-Gal4/YAP UAS-luciferase luminescence; in the data active = inhibition above about 32%;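 note: 0% = median of test compound wells and 100% = reference inhibitor wells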
FBW7 activator = human FBW7 E3 ligase activation, primary screen | Q969H0 | AlphaScreen FBW7–phospho-cyclin E peptide binding, activator screen | normalized activity (activation), % at 26.1 µM | 650,000 tested, 0.13% active; in the data active = normalized activity above about 1.9%;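 note: purified mutant Fbw7 with reduced substrate affinity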
MITF inh = inhibitors of human MITF; O75030; AlphaScreen MITF homodimerization, bead proximity signal; inhibition, % at 2.6 µM; 650,000 tested, 0.91% active; in the data active = inhibition above about 50%;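 note: 0% = vehicle wells with protein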
Target sequence (O75030 whole entry, looked up): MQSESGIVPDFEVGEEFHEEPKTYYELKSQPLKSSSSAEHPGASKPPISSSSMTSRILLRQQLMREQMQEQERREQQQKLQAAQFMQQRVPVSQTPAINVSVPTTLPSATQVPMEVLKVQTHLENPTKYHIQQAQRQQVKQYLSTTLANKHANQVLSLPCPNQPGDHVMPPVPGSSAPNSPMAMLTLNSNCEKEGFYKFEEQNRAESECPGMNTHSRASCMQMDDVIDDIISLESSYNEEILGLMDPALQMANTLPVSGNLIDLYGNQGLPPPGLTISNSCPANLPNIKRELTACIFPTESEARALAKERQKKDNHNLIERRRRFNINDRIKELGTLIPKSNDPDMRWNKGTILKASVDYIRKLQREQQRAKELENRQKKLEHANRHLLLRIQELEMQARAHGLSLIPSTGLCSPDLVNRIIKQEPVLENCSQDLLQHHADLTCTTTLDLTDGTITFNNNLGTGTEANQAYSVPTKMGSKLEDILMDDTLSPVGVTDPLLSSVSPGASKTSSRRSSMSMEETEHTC
GPR151 activ = activates the human receptor GPR151 | PathHunter beta-arrestin GPR151 cells, luminescence | activation, % at 11.2 µM | 650,000 tested, 1% active; in the data active = activation above about 4.9%;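 note: 0% = median of compound wells and 100% = cells with positive control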
An asterisk follows results filed as active.

SMILES	TEAD-YAP inh	FBW7 activator	MITF inh	GPR151 activ
CCCCOC(=O)CSc1nnc(-c2ccc(N(C)C)cc2)o1	41.5*	-0.1	-10.7	1.5
Nc1ccc(-c2cnn3c(NCc4ccc5c(c4)OCO5)ccnc23)cc1	-65.9	2.5*	6.8	-0.9
CCN(CC)CCCNc1nc2ccccc2c2nc(-c3cccnc3)nn12	48.7*	0.2	11.7	-0.4
O=C(CC(O)(C(F)(F)F)C(F)(F)F)Nc1cccc(C(F)(F)F)c1	83.9*	1.4	56.2*	1.5
CCCOc1ccc2c(C(F)(F)F)cc(=O)oc2c1	3.8	0.2	14.6	3.0
N#CCC(=O)N/N=C/c1ccccc1OC(F)F	2.1	-0.1	-3.2	0.4
COc1ccc(Cn2c(=O)[nH]c3c(C(N)=O)nc(-c4cccc(C)c4)nc32)cc1	6.9	0.0	-0.1	-0.2
COC(=O)CN1C(=S)N(C)C(=O)/C1=C/c1ccc(O)c(Cl)c1	-5.3	-0.3	11.6	0.0
CC(C)c1ccccc1C=NCC(=O)O	10.6	2.2*	12.8	-1.0
Cc1cc(Cl)c(OCCn2ccnc2)c(Br)c1	-16.5	-0.1	26.8	-0.8
COc1cc2nc(Nc3nc4ccccc4n3C)nc(NC3CC3)c2cc1OC	10.9	3.6*	18.9	-1.2
CC(C)NC(=S)N/N=C/c1cccc(O)c1O	-15.2	-1.2	89.6*	-0.9
Cc1cc(S(=O)(=O)NCc2ccncc2)c(C)c(C)c1C	43.4*	0.1	-1.0	2.3
COc1cc(C(=O)Oc2ccc3c(=O)c(Oc4ccc(C(C)(C)C)cc4)coc3c2)cc(OC)c1OC	79.7*	0.1	-5.7	-0.6
CC(C)(C)Nc1ncnc2c1cnn2-c1ccc(Cl)cc1	51.5*	0.1	4.4	2.6
O=C(c1cccs1)N1CCN(C2CCCCCC2)CC1	-5.9	-0.5	10.8	1.2
CC(CCn1cccn1)NC(=O)c1cc(COc2ccc3ncccc3c2)on1 (configuration not stated)	16.3	0.0	10.3	0.9
COc1ccc(S(=O)(=O)Nc2ccc(C)c([N+](=O)[O-])c2)cc1	0.9	0.2	9.7	0.2
c1ccc(-c2csc(Nc3nc4cc5c(cc4s3)OCO5)n2)nc1	90.4*	-1.6	62.2*	-1.7
COC(=O)c1c(NC(=O)C(F)(F)F)sc(Cc2ccccc2)c1C	5.5	0.0	-6.9	0.6
CCCCC(=O)NC(c1ccc(C)cc1)c1ccc2cccnc2c1O (configuration not stated)	85.5*	-0.4	14.2	-0.1
COc1ccc(-c2ocnc2C(=O)Nc2cc(C)nc3ccccc23)cc1OC	1.3	0.4	18.1	-0.7
Cn1cc(C(F)(F)F)ccc1=S	14.7	0.1	1.2	0.7
O=C(NC1CC1)c1ccc(-c2nc(NCc3nc4ccccc4[nH]3)c3ncn(-c4ccsc4)c3n2)cc1	87.0*	-0.1	7.1	2.8
Cc1cnc(Nc2ccc(C(F)(F)F)cc2)nc1Nc1ccc(N2CCOCC2)cc1	49.3*	-0.1	14.9	1.8
SMILES	TEAD-YAP inh	FBW7 activator	MITF inh	GPR151 activ
O=C(CN1C(=O)c2ccccc2C1=O)Nc1ccccc1N1CCOCC1	7.4	0.3	13.3	-0.5
CCN(CC)S(=O)(=O)c1ccc(S(=O)(=O)Nc2ccccc2-c2ccc(C)o2)cc1	8.6	-0.1	1.0	-0.6
Cc1ccccc1CN1CCN2C(=O)[C@@H]3CCCN3C(=O)[C@H]2C1	45.8*	0.8	17.2	-0.9
CCOC(=O)N1CCc2c(sc3c2c(=O)n(Cc2ccccc2)c(=O)n3CC(N)=O)C1	0.2	0.1	2.8	0.2
COc1ccc(/C=C/C(=O)Nc2ccc(OC(C)C)cc2)cc1	-23.2	-0.2	-0.8	1.5
Cc1cnc(Nc2ccc(N3CCOCC3)cc2)nc1N	2.2	0.0	11.8	-1.7
O=C(NNc1ccc([N+](=O)[O-])cc1[N+](=O)[O-])c1ccccc1	73.0*	-0.3	14.1	-0.3
CN1CCN(C/C=C/c2ccc(N(C)C)cc2)CC1	6.1	-0.1	67.9*	-0.2
CC(NCCc1ccc(O)cc1)C(O)c1ccc(O)cc1 (configuration not stated)	0.2	-0.1	-2.7	-0.2

From PubChem
